From PubChem BioAssay
The source made the active and inactive calls. Unless noted, the rule behind the calls is not given here.

Assays:
[1] = test system: Wnt5a (protein binding on small-molecule microarray); experiment: small molecules binding Wnt5a protein – biophysical, small-molecule microarray, 635/667 nm fluorescence, primary screen (AID 1142); details: 635 nm fluorescence, higher = more signal;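 note: fluorescence read at 667 nm with signal to noise per printed feature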
[2] = ATP-based viability of Huh7 replicon cells – cell-based, CellTiter-Glo luminescence, basal, 48 h, cytotoxicity control for HCV replication inhibitor project, primary screen (AID 1143); details: higher = more signal, called active from +8 up or from −8 down;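 note: Huh7 hepatoma cells carrying a hepatitis C replication reporter with no stimulus; test concentration not given here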
[3] = Pseudomonas biofilm growth suppression – PAO1 strain, BacTiter-Glo luminescence, LB-PBS, primary screen (AID 1144); details: P. aeruginosa PAO1 biofilm, 12 h, higher = more signal
[4] = basal CRE-LacZ reporter activity in PC12 – cell-based, unstimulated, primary screen (AID 1145); details: no forskolin, luminescence, 4.5 h, higher = more signal, called active from +8 up or from −8 down
[5] = forskolin-driven CRE-LacZ activity in PC12 – cell-based, CRE-LacZ reporter, forskolin-stimulated, primary screen (AID 1146); details: luminescence, 4.5 h, higher = more signal, called active from +8 up or from −8 down;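 note: PC12 cells with 6xCRE LacZ reporter stimulated by forskolin 10 µM; beta-galactosidase reporter signal reflecting CREB driven transcription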
[6] = molecular target: Streptavidin (Streptomyces avidinii) (UniProt P22629); experiment: compounds binding control protein streptavidin – biophysical, small-molecule microarray, 635/667 nm fluorescence, artefact control for SMM compound annotation, primary screen (AID 1147); details: higher = more signal;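 note: signal reflects streptavidin binding to arrayed compounds as a control protein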
Sequence of Streptavidin (Streptomyces avidinii) (P22629 whole entry, looked up): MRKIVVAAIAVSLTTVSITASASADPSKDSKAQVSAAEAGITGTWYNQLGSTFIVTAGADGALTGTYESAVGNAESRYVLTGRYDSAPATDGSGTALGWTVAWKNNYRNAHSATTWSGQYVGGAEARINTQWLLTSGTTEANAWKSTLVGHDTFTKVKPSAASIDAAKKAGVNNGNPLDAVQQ

[7] = probe aInhba binding on compound microarray – biochemical, small-molecule microarray, 635/667 nm fluorescence, primary screen (AID 1148); details: higher = more signal;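 note: score merges 667nm spot fluorescence with signal-to-noise for antibody binding to printed compounds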
[8] = molecular target: Torsin-1A (Homo sapiens) (UniProt O14656); experiment: TOR1A wild-type binding on microarray – cell lysate, small-molecule microarray, lysate, 635/667 nm, primary screen (AID 1149); details: COS7 hTOR1A-WT lysate, 635 nm fluorescence, higher = more signal
Sequence of Torsin-1A (Homo sapiens) (O14656 whole entry, looked up): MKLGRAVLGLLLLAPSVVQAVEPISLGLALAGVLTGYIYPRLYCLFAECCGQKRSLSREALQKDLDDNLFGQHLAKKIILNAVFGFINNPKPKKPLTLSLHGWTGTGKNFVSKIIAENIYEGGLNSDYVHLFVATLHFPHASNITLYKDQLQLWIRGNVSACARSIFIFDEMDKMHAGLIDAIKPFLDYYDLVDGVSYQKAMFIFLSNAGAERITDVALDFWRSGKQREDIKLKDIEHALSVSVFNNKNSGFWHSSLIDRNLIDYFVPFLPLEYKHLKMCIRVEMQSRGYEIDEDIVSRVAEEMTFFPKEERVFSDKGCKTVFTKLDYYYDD

[9] = molecular target: Torsin-1A (Homo sapiens) (UniProt O14656); experiment: torsin A mutant lysate binding on microarrays – cell lysate, small-molecule microarray, COS7 lysate, 635/667 nm fluorescence, primary screen (AID 1150); details: COS7 hTOR1A mutant lysate, 635 nm fluorescence, higher = more signal;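 note: score pools 667 nm emission and signal to noise measuring lysate protein binding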
[10] = test system: Sonic hedgehog protein (Shh); experiment: Sonic hedgehog microarray binding compounds – biochemical, small-molecule microarray, 635/667 nm fluorescence, primary screen (AID 1151); details: 635 nm fluorescence, higher = more signal;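 note: Shh protein binding to compounds spotted on small-molecule microarray slides; score combines spot fluorescence intensity with signal-to-noise across triplicate slides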
[11] = optical density shifts of acrAB sulA E. coli – strain DRC41, OD650, 48 h, E. coli filamentation inducer project, primary screen (AID 1152); details: higher = more signal, called active from +8 up or from −8 down;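 note: E. coli MC1000 strain DRC41 lacking acrAB efflux pump and sulA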
[12] = probe aLefty1 binding on compound microarray – biochemical, small-molecule microarray, 635/667 nm fluorescence, primary screen (AID 1153); details: higher = more signal;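 note: score merges spot fluorescence with signal-to-noise ratio from the scanned slide images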
[13] = plasmodial surface anion channel blockers, osmotic lysis – cell-based, P. falciparum Indochina, OD700, 1 h, primary screen (AID 1154); details: P. falciparum Indochina infected RBC osmotic lysis, higher = more signal, called active from +8 up or from −8 down
[14] = plasmodial surface anion channel blockers, osmotic lysis – cell-based, P. falciparum Indochina, OD700, 2 h, primary screen (AID 1155);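 note: lysis reports solute entry through the parasite surface anion channel PSAC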; details: P. falciparum Indochina infected erythrocytes, higher = more signal, called active from +8 up or from −8 down
[15] = changes in parasitized red cell lysis, either direction – P. falciparum Indochina, OD700, 3 h, PSAC antagonist project, primary screen (AID 1156); details: P. falciparum-infected erythrocytes, osmotic lysis, higher = more signal, called active from +8 up or from −8 down
[16] = plasmodial surface anion channel blockers, osmotic lysis – cell-based, P. falciparum Indochina, OD700, 18 h, primary screen (AID 1157); details: P. falciparum Indochina infected erythrocytes, osmotic lysis OD700, 18 h; higher = more signal, called active from +8 up or from −8 down
[17] = S6 kinase pathway phospho-S6 level changes – cell-based, A549, cytoblot, luminescence, serum-stimulated, primary screen (AID 1158); details: 5 h, higher = more signal;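 note: serum-stimulated A549 lung adenocarcinoma cells; signal is phosphorylated S6 detected by cytoblot immunostaining with HRP secondary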
[18] = molecular target: NADPH oxidase 2 (Homo sapiens) (UniProt P04839); experiment: compounds shifting NOX2 Amplex Red fluorescence – cell-based, HEK293-NOX2, PMA-stimulated, NOX inhibitor project, primary screen (AID 1159); details: 45 min, higher = more signal, called active from +8 up or from −8 down; note: test concentration not given here
Sequence of NADPH oxidase 2 (Homo sapiens) (P04839 whole entry, looked up): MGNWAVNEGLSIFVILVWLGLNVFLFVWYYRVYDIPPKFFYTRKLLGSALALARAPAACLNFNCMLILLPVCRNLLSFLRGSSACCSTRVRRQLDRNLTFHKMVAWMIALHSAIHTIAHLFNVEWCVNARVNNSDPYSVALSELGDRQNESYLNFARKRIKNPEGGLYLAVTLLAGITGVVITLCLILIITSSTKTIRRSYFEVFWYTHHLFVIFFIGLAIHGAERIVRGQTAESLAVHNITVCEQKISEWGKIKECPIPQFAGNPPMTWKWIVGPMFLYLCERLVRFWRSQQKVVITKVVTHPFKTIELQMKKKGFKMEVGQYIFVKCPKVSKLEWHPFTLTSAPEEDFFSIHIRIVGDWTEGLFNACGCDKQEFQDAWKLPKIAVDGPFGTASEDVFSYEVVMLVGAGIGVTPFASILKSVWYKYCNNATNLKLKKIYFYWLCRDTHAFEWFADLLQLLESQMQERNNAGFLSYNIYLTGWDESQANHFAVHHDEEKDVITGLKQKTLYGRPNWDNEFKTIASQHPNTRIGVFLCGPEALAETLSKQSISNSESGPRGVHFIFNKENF

[19] = molecular target: NADPH oxidase 4 (Homo sapiens) (UniProt Q9NPH5); experiment: compounds shifting NOX4 Amplex Red fluorescence – cell-based, HEK293-NOX4, tetracycline-induced, NOX inhibitor project, primary screen (AID 1160); details: HEK293-NOX4, Amplex Red H2O2 fluorescence, 45 min; higher = more signal, called active from +8 up or from −8 down
Sequence of NADPH oxidase 4 (Homo sapiens) (Q9NPH5 whole entry, looked up): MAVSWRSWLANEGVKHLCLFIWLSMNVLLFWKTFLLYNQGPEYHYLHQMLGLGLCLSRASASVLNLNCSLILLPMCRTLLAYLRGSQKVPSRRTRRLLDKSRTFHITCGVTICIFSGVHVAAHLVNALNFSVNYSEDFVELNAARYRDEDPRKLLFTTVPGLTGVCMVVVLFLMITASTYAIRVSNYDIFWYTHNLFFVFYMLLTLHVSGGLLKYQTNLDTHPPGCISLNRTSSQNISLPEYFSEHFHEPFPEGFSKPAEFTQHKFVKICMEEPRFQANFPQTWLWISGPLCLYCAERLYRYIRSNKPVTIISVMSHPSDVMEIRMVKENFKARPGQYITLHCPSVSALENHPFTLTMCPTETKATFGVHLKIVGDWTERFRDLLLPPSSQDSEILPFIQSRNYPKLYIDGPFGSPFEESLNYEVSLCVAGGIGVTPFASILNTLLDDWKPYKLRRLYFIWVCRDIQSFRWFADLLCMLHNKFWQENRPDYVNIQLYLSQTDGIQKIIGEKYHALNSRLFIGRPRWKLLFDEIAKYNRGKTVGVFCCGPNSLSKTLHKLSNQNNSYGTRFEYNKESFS

[20] = molecular target: NADPH oxidase 5 (Homo sapiens) (UniProt Q96PH1); experiment: compounds shifting NOX5 Amplex Red fluorescence – cell-based, HEK293-NOX5, NOX inhibitor project, primary screen (AID 1161); details: HEK293-NOX5, ionomycin, 45 min, higher = more signal
Sequence of NADPH oxidase 5 (Homo sapiens) (Q96PH1 whole entry, looked up): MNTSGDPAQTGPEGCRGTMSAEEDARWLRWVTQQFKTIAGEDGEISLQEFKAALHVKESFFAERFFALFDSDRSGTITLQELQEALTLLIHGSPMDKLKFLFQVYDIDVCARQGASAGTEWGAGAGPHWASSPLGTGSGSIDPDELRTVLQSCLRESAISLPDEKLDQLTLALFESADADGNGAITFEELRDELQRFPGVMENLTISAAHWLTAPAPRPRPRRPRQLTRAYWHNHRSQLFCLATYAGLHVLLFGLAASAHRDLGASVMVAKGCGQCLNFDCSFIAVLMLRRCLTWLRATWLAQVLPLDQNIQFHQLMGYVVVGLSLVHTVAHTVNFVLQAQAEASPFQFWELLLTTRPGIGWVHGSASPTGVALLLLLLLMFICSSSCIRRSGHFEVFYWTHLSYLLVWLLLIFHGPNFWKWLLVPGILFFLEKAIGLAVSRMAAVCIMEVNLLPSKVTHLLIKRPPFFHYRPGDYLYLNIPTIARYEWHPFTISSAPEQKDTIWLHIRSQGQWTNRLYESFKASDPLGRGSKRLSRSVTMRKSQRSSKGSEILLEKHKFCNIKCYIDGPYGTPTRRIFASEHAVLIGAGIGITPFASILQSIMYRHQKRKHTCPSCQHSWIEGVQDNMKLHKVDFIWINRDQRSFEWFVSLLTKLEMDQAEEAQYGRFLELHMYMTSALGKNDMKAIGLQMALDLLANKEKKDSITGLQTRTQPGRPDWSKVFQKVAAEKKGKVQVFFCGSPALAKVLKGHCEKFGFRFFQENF

SMILES | composite z-score [1] | z-score [2] | z-score [3] | z-score [4] | z-score [5] | composite z-score [6] | composite z-score [7] | composite z-score [8] | composite z-score [9] | composite z-score [10] | z-score [11] | composite z-score [12] | z-score [13] | z-score [14] | z-score [15] | z-score [16] | z-score [17] | z-score [18] | z-score [19] | z-score [20]
COCC(=C=CC[C@H](O)c1cccc(OCCO)c1)C[C@H](O)COCc1ccccc1 | 0.191 | -0.33 (inactive) | -0.218 (inactive) | 5.03 (inactive) | 1.74 (inactive) | -0.599 | 0.264 | 2.41 | 1.31 | 1.28 | -0.0371 (inactive) | 0.213 | 9.2 (active) | 1.07 (inactive) | 0.307 (inactive) | 0.404 (inactive) | -0.234 | -0.436 (inactive) | -0.797 (inactive) | -1.39
CC(C)C[C@@H]1NC(=O)[C@H]2C[C@@H](C(=O)NCCCCCN)[C@@H](c3cccc(OCCO)c3)N2C1=O | -0.0295 | -0.707 (inactive) | -0.887 (inactive) | 0.273 (inactive) | -0.673 (inactive) | -0.174 | -0.008 | 0.67 | 0.207 | -0.414 | 1.25 (inactive) | -0.0172 | 3.07 (inactive) | -0.328 (inactive) | 2.27 (inactive) | -2.15 (inactive) | 2.13 | 1.33 (inactive) | 0.993 (inactive) | 2.1
C=C(COC)C(=O)CC[C@H](OC(=O)c1cccnc1)c1ccc(CO)o1 | 0.196 | -0.319 (inactive) | 0.312 (inactive) | 0.522 (inactive) | 0.756 (inactive) | -0.184 | 0.13 | 2.19 | -0.0291 | 1.41 | -0.471 (inactive) | -0.147 | 0.904 (inactive) | 0.0112 (inactive) | -0.376 (inactive) | 0.063 (inactive) | -0.262 | 0.337 (inactive) | -0.159 (inactive) | 0.221
C=C(COC)/C(=C/C[C@@H](OC(C)=O)c1ccc(CO)o1)c1cc(C(=O)OC)ccc1OC | -0.0561 | 0.0759 (inactive) | -0.921 (inactive) | -0.0602 (inactive) | 1.12 (inactive) | -0.367 | -0.0933 | -0.5 | 0.666 | 1.64 | 0.265 (inactive) | 0.051 | 1.56 (inactive) | 0.362 (inactive) | 0.389 (inactive) | 0.0621 (inactive) | 0.187 | 0.184 (inactive) | -0.207 (inactive) | 0.13
O=C1OCC=C[C@H]2OC34C=CCN(c5ccc6ccccc6c5)C(=O)[C@H]3N(CCCCCO)C(=O)[C@@H]4[C@@H]12 (stereo not given in full) | -0.137 | 0.234 (inactive) | 0.494 (inactive) | 0.724 (inactive) | 0.0532 (inactive) | -0.884 | -0.0963 | -1.92 | -1.41 | -0.968 | -0.186 (inactive) | 0.407 | 2.04 (inactive) | 0.132 (inactive) | 1 (inactive) | 0.162 (inactive) | -0.798 | 1.57 (inactive) | 0.056 (inactive) | 2.93
COCCCNC(=O)[C@@H]1c2ccccc2C(=O)N(C2Cc3ccccc3C2)[C@H]1c1ccc(CO)cc1 | -0.0499 | 0.646 (inactive) | 0.48 (inactive) | -0.619 (inactive) | -0.67 (inactive) | -0.449 | 0.208 | 0.717 | -0.184 | 0.457 | 0.748 (inactive) | -0.0603 | 3.1 (inactive) | 1.18 (inactive) | 0.65 (inactive) | 0.476 (inactive) | -0.256 | -0.193 (inactive) | 0.444 (inactive) | -0.0459
CCCNC(=O)[C@@]1(Sc2ccc(C)cc2)CC(=O)N(C(C)C)[C@@H]1c1ccc(CO)cc1I | -0.272 | -1.07 (inactive) | 0.767 (inactive) | -0.412 (inactive) | 0.892 (inactive) | -1 | -0.186 | 0.0671 | 0.157 | -0.42 | -0.236 (inactive) | -0.0046 | 5.82 (inactive) | 0.424 (inactive) | 0.0627 (inactive) | 0.108 (inactive) | -0.198 | 2.46 (inactive) | -2.43 (inactive) | 0.276
C[C@@]12COC[C@]13C=C(Br)[C@H](C2)[C@@]1(CO1)C3=O | -0.329 | 0.603 (inactive) | 0.708 (inactive) | 0.769 (inactive) | 1.51 (inactive) | -0.875 | -0.0966 | -1.76 | -0.55 | -0.3 | -0.745 (inactive) | -0.0003 | -0.526 (inactive) | -0.0824 (inactive) | -0.347 (inactive) | -0.161 (inactive) | -0.788 | 0.51 (inactive) | 0.527 (inactive) | 0.119
